According to PubChem BioAssay:

Each compound was assayed against Dickkopf-related protein 1 (Homo sapiens) (UniProt O94907) (assay: DKK1 binders on small-molecule microarrays, primary screen, biochemical, small-molecule microarray, 635 nm fluorescence scan (AID 1106;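 also: score merges emission near 667 nm with signal to noise over three replicate slides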)). Settings: DKK1 binding, higher = more signal.
Sequence of Dickkopf-related protein 1 (Homo sapiens) (O94907 whole entry, looked up): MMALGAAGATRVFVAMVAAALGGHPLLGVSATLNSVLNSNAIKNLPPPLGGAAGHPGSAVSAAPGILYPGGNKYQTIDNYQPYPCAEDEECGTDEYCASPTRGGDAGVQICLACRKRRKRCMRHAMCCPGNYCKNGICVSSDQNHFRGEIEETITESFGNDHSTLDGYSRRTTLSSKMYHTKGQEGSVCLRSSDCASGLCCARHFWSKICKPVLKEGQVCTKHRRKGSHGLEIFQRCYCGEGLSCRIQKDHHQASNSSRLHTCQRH

Structure (SMILES)	composite z-score
COC(=O)c1nc2oc1CC[C@@H](CO)NC(=O)N(C)Cc1cnnn1C[C@H](Cc1ccccc1)NC2=O	-0.682
CN1C(=O)C2C=CC(C(O)COCc3ccccc3)N(N(c3ccccc3)c3ccccc3)C2C1=O (configuration not stated)	-0.674
COc1cc2c(cc1O)C(C)N(Cc1ccc([N+](=O)[O-])o1)CC2 (configuration not stated)	-0.0673
C=CCOC(=O)[C@H]1[C@@H]2C(=O)O[C@@H](c3ccccc3)[C@@H](c3ccccc3)N2[C@@H](c2ccc(OCCOC(=O)[C@@H]3C[C@@H]4C(=O)N[C@@H](CCCCN(C)C)C(=O)N4[C@@H]3c3ccc(O)cc3)cc2)[C@]12C(=O)Nc1ccccc12	1.27
CCOC(=O)C1=C[C@@H](c2ccccc2)N(S(=O)(=O)c2ccc(C)cc2)[C@H]1c1ccccc1Cl	0.508
C[N+](C)(C)CCCCCCNC(=O)[C@H]1C[C@H]2C(=O)NCC(=O)N2[C@H]1c1ccc(O)cc1	0.687
COc1cc(CO)cc(I)c1O[C@H]1C=C(C(=O)NCCO)C[C@@H](NCc2ccc(F)cc2)[C@@H]1O	0.978
COC1OC[C@]2(C)[C@H]3C4=C(CN2C(=O)OC(C)(C)C)[C@H](C)C(CO)C(CO)C4CC[C@@H]13 (some centres not stated)	-0.362
O=C1O[C@H](c2ccccc2)[C@H](c2ccccc2)N2[C@H]1[C@@H](C(=O)Nc1nc3ccccc3s1)[C@]1(C(=O)Nc3ccc(C#CCCO)cc31)[C@H]2c1ccc(O)cc1	0.198
C=CCC(OC(C)=O)[C@@H]1[C@@H](N(Cc2cc3ccccc3o2)C(=O)Cc2ccc(F)cc2)c2cc(OCCCO)ccc2N1C(=O)c1ccc2ccccc2c1 (some centres not stated)	0.0521
OCCCC1=CC(c2ccc(CN3CCCC3)cc2)N(Cc2sc3ccccc3c2Cl)CC1 (configuration not stated)	0.771
O=C1O[C@H](c2ccccc2)[C@H](c2ccccc2)N2[C@H]1[C@@H](C(=O)N1CCN(c3ncccn3)CC1)[C@]1(C(=O)Nc3ccc(C#CC4(O)CCCCCC4)cc31)[C@H]2c1ccc(OCCO)cc1	1.42
O=C1C2C=CC(C(O)c3ccc(Br)cc3)N(Nc3ccccc3F)C2C(=O)N1c1ccccc1 (configuration not stated)	-0.325
COCCOC(=O)N1C(=O)[C@@]2(c3cc(C#CCC(C(=O)OC)C(=O)OC)ccc31)[C@H](C(=O)N1CCc3cc(OC)c(OC)cc3C1)[C@H]1C(=O)O[C@H](c3ccccc3)[C@H](c3ccccc3)N1[C@@H]2c1ccc(OCCO)cc1	0.943
CC(CO)N1C(=O)[C@@H]2[C@H]3C(=O)OCC=C[C@H]3OC23C=CCN(CCN2CCOCC2)C(=O)[C@@H]13 (some centres not stated)	0.439
C=C(COC)C(=O)CC[C@@H](OC(=O)c1cccnc1)c1ccc(OCCO)cc1	0.922
COC(=O)[C@@]1(Cc2ccc(OC)cc2)[C@H]2c3cc(C(=O)N4CCCC4)n(Cc4cccc5ccccc45)c3C[C@H]2CN1C(=O)c1ccccc1	-0.724
CC(C)(C)OC(=O)CC[C@@]1(C(=O)NCc2ccccc2)N=C(c2ccc(OCCCO)cc2)O[C@@H]1c1ccccc1N=[N+]=[N-]	0.0295
C=CC[C@@]1(C(=O)N2CCOCC2)N=C(c2ccc(OCCCO)cc2)O[C@@H]1c1ccccc1CN=[N+]=[N-]	0.472
COC(=O)[C@@]1(Cc2ccc(F)cc2)[C@H]2c3cc(C(=O)N4CCCC4)n(CCc4ccc(O)c(O)c4)c3C[C@H]2CN1C(=O)c1ccccc1	-0.359
CCOC(=O)C[C@H]1[C@H](OC(=O)c2cc3ccccc3oc2=O)[C@@H](NC(=O)c2ccc(-c3ccccc3)cc2)c2cc(OCCCO)ccc2N1C(=O)c1ccc2ccccc2n1	0.45
COc1ccc([Si](C)(C)[C@H]2[C@H](CCn3cc([C@H](O)c4ccccc4)nn3)O[C@@]3(C(=O)N(Cc4ccc(N5C(=O)c6cccc7cccc5c67)cc4)c4ccccc43)[C@@H]2C)cc1	-0.858
C[C@@H]1NC(=O)[C@@]23C(=O)N[C@@H](Cc4ccccc4)C2[C@H](C)[C@@]2(C)O[C@H]2C3/C=C/C/C=C\CNC(=O)[C@@H]2CCCN2C1=O (some centres not stated)	0.0077
COC(=O)[C@@]1(Cc2ccccc2)[C@H]2c3cc(C(=O)N(C)C)n(Cc4c(CO)[nH]cc(C)c4=O)c3C[C@H]2CN1C(=O)c1ccccc1	-0.296
COC(=O)CCCCCCC(=O)Nc1ccc(NC(=O)CCCC[P+](c2ccccc2)(c2ccccc2)c2ccccc2)cc1	1.16

Each compound was assayed on Inhibin beta A chain (activin A) (assay: INHBA (activin A) binders on microarrays, primary screen, biochemical, small-molecule microarray, 635 nm fluorescence scan (AID 1107;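 also: mouse activin A protein probed at 4.33 µg/mL on printed slides; score merges bound-protein fluorescence near 667 nm with spot signal-to-noise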)). Settings: small-molecule microarray binding, higher = more signal.

Structure (SMILES)	composite z-score
COc1ccc([Si](C)(C)[C@@H]2[C@@H](CC(=O)N3Cc4ccccc4C[C@H]3CO)O[C@]3(C(=O)N(C)c4ccccc43)[C@H]2C)cc1	0.916
O=C(N1CCCCC1)[C@@]1(CCS(=O)(=O)c2ccccc2)COC(c2ccc(OCCCO)cc2)=N1	1.21
O=C1NC(=O)C2C1C=CC(C(O)CCc1ccccc1)N2Nc1ccc(Cl)cc1Cl (configuration not stated)	1.28
C=CCC(OC(C)=O)[C@@H]1[C@@H](N(Cc2cc3ccccc3o2)C(=O)c2ccc(-c3ccccc3)cc2)c2cc(OCCCO)ccc2N1C(=O)c1ccc2ccccc2c1 (some centres not stated)	1.02
CCOC(=O)C[C@H]1[C@H](OC(=O)Cc2ccc3c(c2)OCO3)[C@@H](NC(=O)Cc2ccc(OC)cc2)c2cc(OCCCO)ccc2N1C(=O)c1ccc2ccccc2n1	0.825
COC(=O)c1c2oc(c1C(=O)OC)C(=O)N(Cc1ccccc1)Cc1cn(nn1)C[C@H](Cc1ccccc1)NC(=O)N[C@H](CO)CC2	0.0809
NC(N)=NCCCn1cc(CNC(=O)[C@@H](N)Cc2ccccc2)nn1	0.9
NC(=O)N1C(=O)C2C(C1=O)C1C=C(CCCO)C2C(c2cccs2)N1Cc1cccc(OC(F)(F)F)c1 (configuration not stated)	0.944
CCOC(=O)C[C@H]1[C@H](OC(=O)c2cc3ccccc3oc2=O)[C@@H](NC(=O)Cc2ccc(OC)cc2)c2cc(OCCCO)ccc2N1C(=O)c1ccc2ccccc2n1	0.155
COCCOC(=O)N1C(=O)[C@@]2(c3cc(C#CC4=CCCCC4)ccc31)[C@H](c1ccc(OCCO)cc1)N1[C@H](c3ccccc3)[C@H](c3ccccc3)OC(=O)[C@H]1[C@@H]2C(=O)NC[C@H](O)c1ccccc1	1.29
COC(=O)c1nc2oc1CC[C@@H](CO)NC(=O)N(C)Cc1cnnn1C[C@H](Cc1ccccc1)NC2=O	0.139
CN1C(=O)C2C=CC(C(O)COCc3ccccc3)N(N(c3ccccc3)c3ccccc3)C2C1=O (configuration not stated)	-0.101
COc1cc2c(cc1O)C(C)N(Cc1ccc([N+](=O)[O-])o1)CC2 (configuration not stated)	1.31
C=CCOC(=O)[C@H]1[C@@H]2C(=O)O[C@@H](c3ccccc3)[C@@H](c3ccccc3)N2[C@@H](c2ccc(OCCOC(=O)[C@@H]3C[C@@H]4C(=O)N[C@@H](CCCCN(C)C)C(=O)N4[C@@H]3c3ccc(O)cc3)cc2)[C@]12C(=O)Nc1ccccc12	-0.471
CCOC(=O)C1=C[C@@H](c2ccccc2)N(S(=O)(=O)c2ccc(C)cc2)[C@H]1c1ccccc1Cl	0.556
C[N+](C)(C)CCCCCCNC(=O)[C@H]1C[C@H]2C(=O)NCC(=O)N2[C@H]1c1ccc(O)cc1	-0.253

Structure (SMILES)	composite z-score
COc1cc(CO)cc(I)c1O[C@H]1C=C(C(=O)NCCO)C[C@@H](NCc2ccc(F)cc2)[C@@H]1O	-0.144
COC1OC[C@]2(C)[C@H]3C4=C(CN2C(=O)OC(C)(C)C)[C@H](C)C(CO)C(CO)C4CC[C@@H]13 (some centres not stated)	1.17
O=C1O[C@H](c2ccccc2)[C@H](c2ccccc2)N2[C@H]1[C@@H](C(=O)Nc1nc3ccccc3s1)[C@]1(C(=O)Nc3ccc(C#CCCO)cc31)[C@H]2c1ccc(O)cc1	0.635
C=CCC(OC(C)=O)[C@@H]1[C@@H](N(Cc2cc3ccccc3o2)C(=O)Cc2ccc(F)cc2)c2cc(OCCCO)ccc2N1C(=O)c1ccc2ccccc2c1 (some centres not stated)	1.04
OCCCC1=CC(c2ccc(CN3CCCC3)cc2)N(Cc2sc3ccccc3c2Cl)CC1 (configuration not stated)	1.41
O=C1O[C@H](c2ccccc2)[C@H](c2ccccc2)N2[C@H]1[C@@H](C(=O)N1CCN(c3ncccn3)CC1)[C@]1(C(=O)Nc3ccc(C#CC4(O)CCCCCC4)cc31)[C@H]2c1ccc(OCCO)cc1	0.86
O=C1C2C=CC(C(O)c3ccc(Br)cc3)N(Nc3ccccc3F)C2C(=O)N1c1ccccc1 (configuration not stated)	0.404
COCCOC(=O)N1C(=O)[C@@]2(c3cc(C#CCC(C(=O)OC)C(=O)OC)ccc31)[C@H](C(=O)N1CCc3cc(OC)c(OC)cc3C1)[C@H]1C(=O)O[C@H](c3ccccc3)[C@H](c3ccccc3)N1[C@@H]2c1ccc(OCCO)cc1	0.541
CC(CO)N1C(=O)[C@@H]2[C@H]3C(=O)OCC=C[C@H]3OC23C=CCN(CCN2CCOCC2)C(=O)[C@@H]13 (some centres not stated)	0.777
C=C(COC)C(=O)CC[C@@H](OC(=O)c1cccnc1)c1ccc(OCCO)cc1	1.26
COC(=O)[C@@]1(Cc2ccc(OC)cc2)[C@H]2c3cc(C(=O)N4CCCC4)n(Cc4cccc5ccccc45)c3C[C@H]2CN1C(=O)c1ccccc1	0.849
CC(C)(C)OC(=O)CC[C@@]1(C(=O)NCc2ccccc2)N=C(c2ccc(OCCCO)cc2)O[C@@H]1c1ccccc1N=[N+]=[N-]	0.795
C=CC[C@@]1(C(=O)N2CCOCC2)N=C(c2ccc(OCCCO)cc2)O[C@@H]1c1ccccc1CN=[N+]=[N-]	1.34
COC(=O)[C@@]1(Cc2ccc(F)cc2)[C@H]2c3cc(C(=O)N4CCCC4)n(CCc4ccc(O)c(O)c4)c3C[C@H]2CN1C(=O)c1ccccc1	1.1
CCOC(=O)C[C@H]1[C@H](OC(=O)c2cc3ccccc3oc2=O)[C@@H](NC(=O)c2ccc(-c3ccccc3)cc2)c2cc(OCCCO)ccc2N1C(=O)c1ccc2ccccc2n1	0.379
COc1ccc([Si](C)(C)[C@H]2[C@H](CCn3cc([C@H](O)c4ccccc4)nn3)O[C@@]3(C(=O)N(Cc4ccc(N5C(=O)c6cccc7cccc5c67)cc4)c4ccccc43)[C@@H]2C)cc1	-1.13
